Shown are actives, neighbours in structure and some others; about 4.1% of the full set was active somewhere.
DAX1 inh-1: DAX1 (NR0B1) inhibitors, primary screen, cell-based, HEK293, Gal4-DAX1, luciferase luminescence. 340,000 compounds, 0.99% hits. inhibition, % at 6.75 µM. HEK293 Gal4-DAX1 luciferase reporter. Nuclear receptor subfamily 0 group B member 1 (Homo sapiens), P51843;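 active = inhibition above the mean over all tested compounds plus 3 SD, cut at about 4.2% in these data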;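 note: 0% = DAX1-transfected cells with DMSO and 100% = empty-vector control cells with DMSO; inhibition shows as a rise in luminescence from relieved DAX1 repression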
Target sequence (P51843 207-470 limits assumed): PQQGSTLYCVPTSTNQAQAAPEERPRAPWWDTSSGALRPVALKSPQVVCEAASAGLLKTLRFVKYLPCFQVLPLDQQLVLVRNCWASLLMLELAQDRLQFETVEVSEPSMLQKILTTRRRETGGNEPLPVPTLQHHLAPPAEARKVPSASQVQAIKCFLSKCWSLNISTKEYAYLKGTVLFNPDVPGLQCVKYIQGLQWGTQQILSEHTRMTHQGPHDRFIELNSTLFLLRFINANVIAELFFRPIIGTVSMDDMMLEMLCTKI
ssDAF12 agonist: S. stercoralis DAF-12 nuclear receptor activators, primary screen, cell-based, luminescence, HEK293, GRIP1 co-expression, lit1-tk-luc; 370,000 compounds, 1% hits; activation, % at 6.8 µM; HEK293 ssDAF-12/GRIP1 lit1-tk-luc reporter; % of 3 µM dafachronic acid response; Nuclear hormone receptor DAF-12 (Strongyloides stercoralis);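 active = activation above the mean over all tested compounds plus 3 SD, cut at about 0.9% in these data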;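 note: 0% = DMSO-only wells and 100% = 3 µM delta7-dafachronic acid wells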
hcDAF-12 act: H. contortus DAF-12 nuclear receptor activators, primary screen, cell-based, luminescence, HEK293, lit1-tk-luc reporter. HEK293 hcDAF-12 lit1-tk-luc reporter; 0% DMSO, 100% Δ7-dafachronic acid. activation, % at 6.8 µM. 370,000 compounds, 1.4% hits. AID 652067, 2013;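 active = activation above the mean of all tested compounds plus 3 SD, cut at about 5.5% in these data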;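 note: 100% = response to 3 µM Δ7-dafachronic acid high control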
DAX1 inh-2: DAX1 (NR0B1) inhibitors on StAR promoter, primary screen, cell-based, luminescence, SF-1 (NR5A1), full-length DAX-1. HEK293T StAR-luciferase reporter, SF-1/DAX-1 repression relief. inhibition, % at 6.8 µM. 370,000 compounds, 1.1% hits. AID 652010, 2013;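 active = inhibition above the mean over all tested compounds plus 3 SD, cut at about 3.6% in these data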;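 note: 0% = DAX-1 cells with DMSO and 100% = cells lacking DAX-1 with DMSO; higher inhibition means more luminescence from relief of DAX-1 repression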
hgDAF-12 ag: H. glycines DAF-12 receptor agonists, primary screen, cell-based, luminescence, HEK293, GAL4 fusion, UAS-luciferase; 370,000 compounds, 1.8% hits; HEK293 GAL4-hgDAF12 UAS-luciferase reporter, agonist luminescence; normalized to butyrate control; Nuclear hormone receptor DAF-12 (Heterodera glycines), GAL4 fusion; activation, % at 6.8 µM;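 active = activation above a cutoff set at the mean of all screened compounds plus 3 SD, cut at about 10% in these data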;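 note: 0% = DMSO wells and 100% = sodium butyrate wells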
* marks the source's active call; other numbers are inactive results; . = no result given; ! = not active in a repeat.

SMILES	DAX1 inh-1	ssDAF12 agonist	hcDAF-12 act	DAX1 inh-2	hgDAF-12 ag
Cc1cccc(NC(=O)CCSc2ccccn2)c1	0	0	-2	1	7
COC(=O)c1cc(-c2cc(Cl)cc(Cl)c2)c(=O)n2c1CCC2	.	-1	0	-1	-1
C/C(Cn1cnc([N+](=O)[O-])n1)=N\NC(=O)c1ccccc1	4.3*	-1	1	2	6
COc1cc(NC(=O)c2ccccn2)ccc1NC(=O)c1ccccc1Cl	.	-2	2	.	7
Cc1cc(C(=O)Nc2ccccn2)no1	1	0	3	1	8
O=C(O)c1cc(-c2ccc3c(c2)OCO3)nc2ccc(Cl)cc12	0	1	5.8*	1	1
S=C(Nc1ccccc1I)OC1CCC12CCC(c1ccccc1)CC2 (stereo unspecified)	.	-1	0	.	-1
O=S(=O)(NCc1ccc2c(c1)OCO2)c1ccc(F)cc1	7.5*	-1	-2	1	-3
COc1cc(O)cc2occ(-c3ccc(O)cc3)c(=O)c12	2	-1	0	0	1
O=C1[C@@H]2Cc3c([nH]c4ccccc34)C(c3ccccc3)N2C(=O)CN1CCO (stereo partly specified)	1	-1	3	1	4
Cc1ccc(-c2nnc(-c3cc(C)on3)o2)cc1	4	0	3	2	12*
CCc1ccc(C(=O)NC2CCCCC2)s1	1	1	3	3	11*
Cc1cc(NC(C)c2ccccc2)n2ncc(-c3ccccc3)c2n1 (stereo unspecified)	4.7*	0	2	1	8
CC1CCc2nc(NC(=O)CN3CCN(c4ccc(F)cc4)CC3)sc2C1 (stereo unspecified)	6.6*	-2	-1	-1	2
O=C(CCCOc1ccccc1)Nc1nc2ccccc2[nH]1	3	-1	4	2	12*
CC(C)C[C@H]1CNC(=O)C(=O)N1CC1CCN(CC2CCC(C(C)(C)C)CC2)CC1 (stereo partly specified)	-1	-1	0	4.1*	2
COc1ccc(C2CC(=O)C(c3ccc(C(C)=O)cc3)=CN2Cc2ccccc2)cc1 (stereo unspecified)	.	-1	0	0	-1
CC(=O)c1sc(-c2ccccc2)cc1N	.	-2	-1	0	0
Cc1cc2ncc(-c3ccc(Cl)cc3)c(N)n2n1	1	0	0	4.0*	8
Cc1noc(C)c1NC(=O)N(C)C[C@H]1OCCCC[C@@H](C)Oc2ccc(NC(=O)Nc3ccc(F)cc3)cc2C(=O)N([C@@H](C)CO)C[C@H]1C	5.1*	-2	-1	0	-1
CC(=O)c1sc(N/N=C\c2ccccc2O)nc1C	2	0	5	1	25*
C=CCN(Cc1ccc2c(c1)OCO2)C(C#CC1CC1)C(C)C (stereo unspecified)	.	-1	0	-1	-2
Cc1occc1-c1nnc(SCCNCCO)o1	0	-2	2	0	13*
COc1cccc(CNC(=O)[C@H]2CCCN2C(=O)[C@H]2CCCN2C(=O)OC(C)(C)C)c1	.	-1	0	-1	0
CCOC(=O)[C@@]12CCC3=C1N(CCC3)C(=O)[C@H](CC(=O)NCc1cccs1)C2	.	-1	0	-2	3
SMILES	DAX1 inh-1	ssDAF12 agonist	hcDAF-12 act	DAX1 inh-2	hgDAF-12 ag
CC(C)(C)OC(=O)NCCCc1ccc2c(c1)[C@]1(CCC[C@@H](OCc3ccccc3)[C@@H]1NC(=O)CCc1ccccc1)C(=O)N2Cc1ccccc1	.	0	-1	0	6
COc1ccc2cc3c(N)nn(C(=O)c4cccc(F)c4)c3nc2c1	4.4*	-2	-2	1	0
CCOC(=O)N1CCC(Nc2nc3ccccc3nc2NS(=O)(=O)c2ccc(Cl)cc2)CC1	2	0	8.2*	2	9
COc1cccc(-c2cnc3cccnn23)c1	.	-1	-1	2	12*
O=C(NC(=S)N(CCO)Cc1ccccc1)c1ccc(S(=O)(=O)N2CCCC2)cc1	0	2.0*	0	0	3
CCCCCCn1cc(CN2CC(N3CCN(CCN(C)C)CC3)CS2(=O)=O)nn1 (stereo unspecified)	.	-1	-1	3.9*	-2
CCCc1nc2ccc(Cl)cn2c1Cc1ccsc1	.	1.0*	1	0	-1
O=[N+]([O-])c1cccc(-c2noc(-c3ccco3)n2)c1	2	-1	3	1	12*
Cc1cc(=O)n2nc(N3CCCC(C(=O)NC4CCC(C)CC4)C3)sc2n1 (stereo unspecified)	0	-1	0	0	0
COc1ccc(CNCC#Cc2ccccc2)cc1	.	-1	0	0	2
CC(C)c1ccc(NC(=S)N2CCCC2)cc1	2	0	5	3.9*	6
C/C(CC(=O)Nc1ccc(C)c(Cl)c1)=N\NC(=O)c1ccco1	3	1.0*	3	2	12*
O=C(COC(=O)/C=C/c1ccc(Cl)cc1)NC1CC1	-1	1	2	0	2
CCn1c(NCc2cccs2)nc2ccccc21	1	-1	-1	0	0
O=C(NCCCn1cccn1)c1cc(COc2ccccc2)on1	4.2*	0	2	3	8
CC(O)CN=c1cc(-c2ccccc2)oc2ccc(Cl)cc12 (stereo unspecified)	0	-1	4	1	11*
COc1ccc(N2CCCN(CC(=O)Nc3ccc(Cl)cc3)CC2)cc1	.	-1	-2	1	-1
CC(=O)c1sccc1NC(=O)c1ccccc1C(=O)O	0	0	-1	0	3
CCN(CC)CCCn1c2c(c(SCC(=O)Nc3ccccc3Cl)nc1=O)CCC2	0	-1	1	2	0
O=C(Nc1ccc2oc(-c3ccncc3)nc2c1)c1ccc2c(c1)OCCO2	5.7*	-3	-2	0	0
Cc1cc(Cl)c2oc(C(=O)N(C)Cc3ccon3)c(C)c2c1	1	0	2	1	13*
Cc1cc(C)n2nc(SCc3nc4ccccc4[nH]3)nc2n1	4.5*	-1	-2	0	-1
Cn1c(=O)c2c(ncn2CCOc2cccc(Br)c2)n(C)c1=O	-1	-2	-4	-1	-2
Cc1nnc(SCC(=O)Nc2cc(-c3cc(C)c(C)cc3C)nn2-c2ccccc2)s1	-2	-1	-1	0	1
N#CC1=C(N)n2c(s/c(=C\c3ccco3)c2=O)=C(C#N)C1c1ccco1 (stereo unspecified)	1	1.6*	3	0	0
Cc1ccc(C(=O)/C=C/C(=O)c2ccc(C)cc2)cc1	0	-1	-1	-1	2
COc1ccc(/C(C)=N/NC(=O)CN(c2ccc(OC)cc2)S(=O)(=O)c2ccccc2)cc1	4.4*	-1	-1	0	-1
C=CCn1c(=O)c(C(=O)Nc2ccccc2O)c(O)c2ccccc21	1	1.0*	3	0	1
